Data published in PubChem BioAssay (EPA / NIEHS).
Values joined by “and” are separate entries in the source; they are usually repeats but may differ in a detail not shown here. Equal values may be shown once. Records with an inconclusive call do not appear. Some compounds were tested as several samples or in several runs, with calls that do not always agree. Active and inactive are the calls of the source. The calls were made as follows, unless noted: active = hit-call score of the fitted dose curve at least 0.9, where 1 is the maximum; inactive = score below 0.9.

How the values were obtained:
[1] = target: Glucocorticoid receptor (Homo sapiens) (UniProt P04150); test: ATG_GR_TRANS: Attagene TRANS-FACTORIAL HepG2 Assay for human Glucocorticoid Receptor (GR) (AID 2282978; active = hit-call score of the fitted dose curve at least 0.9, where 1 is the maximum;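 also: activators score as hits since higher reporter transcript over DMSO is fitted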); details: HepG2 Attagene TRANS GR reporter, mRNA transcription
Outline: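 Transient MRTU transfection of HepG2 (GAL4-UAS reporters, exogenous NR-GAL4 chimeras), 24 h dosing. Readout: reporter transcript via RT-PCR + capillary electrophoresis fluorescence. Positive direction vs DMSO baseline.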

[2] = target: Bile acid receptor (Homo sapiens) (UniProt Q96RI1); test: ATG_FXR_TRANS: Attagene TRANS-FACTORIAL HepG2 Assay for Farnesoid X Receptor (FXR) (AID 2282979; active = hit-call score of the fitted dose curve at least 0.9, where 1 is the maximum;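 also: hits raise reporter mRNA above DMSO so AC50 marks FXR activation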); details: HepG2 Attagene TRANS FXR-GAL4 reporter transcription
Bile acid receptor (Homo sapiens), sequence (Q96RI1 whole entry, looked up, the tested form may be a part): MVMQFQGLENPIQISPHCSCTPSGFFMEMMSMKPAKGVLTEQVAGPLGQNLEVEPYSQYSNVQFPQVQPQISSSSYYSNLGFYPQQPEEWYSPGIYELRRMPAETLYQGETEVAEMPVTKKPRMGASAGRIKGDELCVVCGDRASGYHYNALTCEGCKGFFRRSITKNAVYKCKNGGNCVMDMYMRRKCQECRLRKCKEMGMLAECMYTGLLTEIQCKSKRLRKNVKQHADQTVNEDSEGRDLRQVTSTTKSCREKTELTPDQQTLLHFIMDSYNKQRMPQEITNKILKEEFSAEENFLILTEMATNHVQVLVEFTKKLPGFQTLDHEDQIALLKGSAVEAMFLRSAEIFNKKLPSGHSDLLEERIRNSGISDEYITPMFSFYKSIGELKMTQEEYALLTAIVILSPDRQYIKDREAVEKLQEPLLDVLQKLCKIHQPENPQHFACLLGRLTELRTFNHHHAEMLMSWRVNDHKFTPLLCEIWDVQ
Outline: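 After 24 h chemical treatment of transfected HepG2 cells, GAL4-UAS reporter transcripts driven by an exogenous FXR-GAL4 fusion were measured by RT-PCR and capillary electrophoresis. Increases over DMSO were fitted.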

[3] = ATG_M_32_TRANS: Attagene TRANS-FACTORIAL HepG2 Assay for M32 Transcription Factor (Internal Marker) (AID 2282984; active = hit-call score of the fitted dose curve at least 0.9, where 1 is the maximum;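 also: transcript level of a background control reporter unit measured by RT-PCR and capillary electrophoresis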); details: HepG2 Attagene TRANS M32 internal marker reporter
Outline: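 Capillary electrophoresis of 6-FAM-labelled reporter fragments gives the signal; data fitted for gain over DMSO negative control. Source: HepG2 cells bearing transient multiple reporter transcription units, 24 h exposure.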

[4] = target: Nuclear receptor subfamily 4 group A member 2 (Homo sapiens) (UniProt P43354); test: ATG_NURR1_TRANS: Attagene TRANS-FACTORIAL HepG2 Assay for human Nuclear Receptor Related Protein 1 (NURR1) (AID 2282985; active = hit-call score of the fitted dose curve at least 0.9, where 1 is the maximum); details: HepG2 Attagene TRANS reporter, mRNA readout
Nuclear receptor subfamily 4 group A member 2 (Homo sapiens), sequence (P43354 whole entry, looked up): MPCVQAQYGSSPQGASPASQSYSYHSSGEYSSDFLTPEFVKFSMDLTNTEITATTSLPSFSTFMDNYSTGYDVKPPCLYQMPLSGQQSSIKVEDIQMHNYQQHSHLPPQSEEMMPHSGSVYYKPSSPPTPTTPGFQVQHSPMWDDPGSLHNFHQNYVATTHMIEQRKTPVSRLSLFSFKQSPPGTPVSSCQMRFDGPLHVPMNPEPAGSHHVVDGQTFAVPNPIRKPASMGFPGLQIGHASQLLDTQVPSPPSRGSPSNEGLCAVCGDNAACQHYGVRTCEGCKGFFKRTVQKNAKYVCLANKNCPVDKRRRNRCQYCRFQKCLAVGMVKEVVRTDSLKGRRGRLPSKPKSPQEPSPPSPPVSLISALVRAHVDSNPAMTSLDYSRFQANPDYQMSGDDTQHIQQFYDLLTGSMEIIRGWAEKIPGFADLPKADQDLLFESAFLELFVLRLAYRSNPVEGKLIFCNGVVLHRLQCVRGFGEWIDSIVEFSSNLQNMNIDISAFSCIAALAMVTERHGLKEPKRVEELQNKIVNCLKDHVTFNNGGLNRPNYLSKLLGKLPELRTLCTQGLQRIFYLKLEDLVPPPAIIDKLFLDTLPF
Outline: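 HepG2 / transient MRTU transfection / 24 h compound exposure / RT-PCR + CE fluorescence of reporter mRNA / gain-of-signal vs DMSO.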

[5] = target: Transcriptional activator Myb (Homo sapiens) (UniProt P10242); test: ATG_Myb_CIS: Attagene CIS-FACTORIAL HepG2 Assay for human Myeloblastosis (Myb) Proto-Oncogene Transcription Factor (AID 2282986); details: HepG2 Attagene CIS-FACTORIAL Myb reporter transcription; actives raise or lower the signal
Transcriptional activator Myb (Homo sapiens), sequence (P10242 whole entry, looked up): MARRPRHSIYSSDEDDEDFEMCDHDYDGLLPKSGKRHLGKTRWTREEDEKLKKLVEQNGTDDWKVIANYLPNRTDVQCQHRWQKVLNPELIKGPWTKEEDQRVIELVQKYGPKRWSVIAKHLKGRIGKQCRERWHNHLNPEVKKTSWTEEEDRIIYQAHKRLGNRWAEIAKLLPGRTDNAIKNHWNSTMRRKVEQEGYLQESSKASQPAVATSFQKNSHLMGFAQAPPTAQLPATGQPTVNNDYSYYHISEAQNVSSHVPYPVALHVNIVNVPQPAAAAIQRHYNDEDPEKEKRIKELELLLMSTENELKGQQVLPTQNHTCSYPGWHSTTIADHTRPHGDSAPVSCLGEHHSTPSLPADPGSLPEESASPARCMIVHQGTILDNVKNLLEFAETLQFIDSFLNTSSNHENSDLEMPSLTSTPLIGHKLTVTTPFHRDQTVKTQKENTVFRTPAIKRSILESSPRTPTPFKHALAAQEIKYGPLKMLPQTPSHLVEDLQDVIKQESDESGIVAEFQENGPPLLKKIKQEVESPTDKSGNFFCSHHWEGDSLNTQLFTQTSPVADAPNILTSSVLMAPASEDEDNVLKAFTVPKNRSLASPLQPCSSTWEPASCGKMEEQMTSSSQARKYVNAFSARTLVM
Outline: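 HepG2, transient MRTU transfection (cis-element promoters, endogenous TF activity), 24 h compound exposure. Readout: reporter mRNA via RT-PCR, 6-FAM labeling, HpaI digest, capillary electrophoresis. Gain/loss fit vs DMSO.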

[6] = target: Nuclear respiratory factor 1 (Homo sapiens) (UniProt Q16656); test: ATG_NRF1_CIS: Attagene CIS-FACTORIAL HepG2 Assay for human Nuclear Respiratory Factor 1 (NRF1) Orphan Gene (AID 2282987); details: HepG2 NRF1 cis-element reporter, Attagene multiplex; actives raise or lower the signal
Nuclear respiratory factor 1 (Homo sapiens), sequence (Q16656 whole entry, looked up): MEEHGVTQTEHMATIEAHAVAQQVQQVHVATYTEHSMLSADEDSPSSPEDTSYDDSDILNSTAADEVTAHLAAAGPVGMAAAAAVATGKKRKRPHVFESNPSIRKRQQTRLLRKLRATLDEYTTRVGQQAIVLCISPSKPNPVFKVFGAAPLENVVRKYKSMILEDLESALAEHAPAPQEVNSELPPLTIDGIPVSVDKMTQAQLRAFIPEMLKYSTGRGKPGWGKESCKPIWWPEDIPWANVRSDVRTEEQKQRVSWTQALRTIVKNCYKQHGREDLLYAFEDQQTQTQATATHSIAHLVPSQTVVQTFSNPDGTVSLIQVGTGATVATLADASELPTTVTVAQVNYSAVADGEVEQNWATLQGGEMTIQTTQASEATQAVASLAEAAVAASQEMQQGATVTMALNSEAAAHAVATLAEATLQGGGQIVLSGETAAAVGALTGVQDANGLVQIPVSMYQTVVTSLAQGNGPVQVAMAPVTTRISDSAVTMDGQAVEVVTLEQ
Outline: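 Endogenous NRF1-driven reporter transcription measured in transiently transfected human HepG2 liver cells. Readout: reporter mRNA by RT-PCR and capillary electrophoresis with fluorescence detection, 24 h post-dosing. Gain or loss of signal fitted relative to DMSO baseline.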

[7] = ATG_NFI_CIS: Attagene CIS-FACTORIAL HepG2 Assay for human Nuclear Factor I (NFI) (AID 2282989); details: HepG2 cis-regulatory reporter, NFI response element transcription; actives raise or lower the signal
Outline: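 Transfected HepG2 liver cells, exposed 24 h, supplied total RNA for oligo(dT) reverse transcription and reporter-specific PCR. Labelled, HpaI-cut fragments were sized by capillary electrophoresis; DMSO set the baseline for bidirectional fitting.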

[8] = target: Myc proto-oncogene protein (Homo sapiens) (UniProt P01106); test: ATG_Myc_CIS: Attagene CIS-FACTORIAL HepG2 Assay for human Myelocytomatosis (Myc) Proto-Oncogene Transcription Factor (AID 2282990); details: HepG2, Attagene cis-reporter transcription factor activity; actives raise or lower the signal
Myc proto-oncogene protein (Homo sapiens), sequence (P01106 whole entry, looked up): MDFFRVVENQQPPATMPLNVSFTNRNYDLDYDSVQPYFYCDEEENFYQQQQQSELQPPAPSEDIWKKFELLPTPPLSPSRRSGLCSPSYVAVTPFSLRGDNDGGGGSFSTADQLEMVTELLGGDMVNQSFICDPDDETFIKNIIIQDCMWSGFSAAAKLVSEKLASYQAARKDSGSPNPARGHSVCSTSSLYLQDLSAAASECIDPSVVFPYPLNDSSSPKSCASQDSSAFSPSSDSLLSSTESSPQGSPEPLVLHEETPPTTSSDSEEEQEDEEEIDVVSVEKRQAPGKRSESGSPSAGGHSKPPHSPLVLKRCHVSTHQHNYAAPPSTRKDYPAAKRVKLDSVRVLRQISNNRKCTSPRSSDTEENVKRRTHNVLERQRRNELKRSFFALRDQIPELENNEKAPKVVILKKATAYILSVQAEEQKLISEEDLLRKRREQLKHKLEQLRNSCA
Outline: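 Transiently transfected HepG2 cells bearing cis-promoter reporter units for endogenous transcription factors; 24 h exposure. Reporter mRNA measured by RT-PCR, 6-FAM primer extension, HpaI cut and capillary electrophoresis; bidirectional fit relative to DMSO.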

[9] = ATG_NF_kB_CIS: Attagene CIS-FACTORIAL HepG2 Assay for human Nuclear Factor Kappa B (NF-kB) (AID 2282991); details: HepG2 Attagene cis-factorial NF-kB reporter mRNA; actives raise or lower the signal
Outline: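 Read-out: reporter transcript levels quantified by RT-PCR plus capillary electrophoresis of 6-FAM-labelled, HpaI-cut fragments. Transfected HepG2 cells, 24 h compound exposure, endogenous NF-kB-driven cis element; gain or loss scored versus DMSO.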

[10] = ATG_NRF2_ARE_CIS: Attagene CIS-FACTORIAL HepG2 Assay for human Nuclear Factor Erythroid 2 Related Factor 2 (NFR2) response to Antioxidant Response Elements (ARE) (AID 2282992); details: HepG2 Attagene ARE/NRF2 reporter, transcription factor activity; actives raise or lower the signal
Outline: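 HepG2 cells transiently transfected with multiplexed cis-element reporter constructs, 24 h after chemical dosing; reporter mRNA quantified by RT-PCR, fluorescent primer extension, HpaI digestion and capillary electrophoresis. Bidirectional fit relative to DMSO.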

[11] = ATG_Oct_MLP_CIS: Attagene CIS-FACTORIAL HepG2 Assay for human Octamer-Binding Transcription Factor (Oct) (AID 2282993); details: HepG2 Attagene cis-factorial Oct reporter, mRNA; actives raise or lower the signal
Outline: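 Using HepG2 cells bearing transfected cis-reporter constructs, mRNA induction was read after 24 h by fluorescent RT-PCR and capillary electrophoresis, with DMSO defining baseline for gain- or loss-of-signal fits.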

[12] = target: Cellular tumor antigen p53 (Homo sapiens) (UniProt P04637); test: ATG_p53_CIS: Attagene CIS-FACTORIAL HepG2 Assay for human p53 Transcription Factor (AID 2282994); details: HepG2 p53 cis-element reporter, Attagene mRNA; actives raise or lower the signal
Cellular tumor antigen p53 (Homo sapiens), sequence (P04637 whole entry, looked up): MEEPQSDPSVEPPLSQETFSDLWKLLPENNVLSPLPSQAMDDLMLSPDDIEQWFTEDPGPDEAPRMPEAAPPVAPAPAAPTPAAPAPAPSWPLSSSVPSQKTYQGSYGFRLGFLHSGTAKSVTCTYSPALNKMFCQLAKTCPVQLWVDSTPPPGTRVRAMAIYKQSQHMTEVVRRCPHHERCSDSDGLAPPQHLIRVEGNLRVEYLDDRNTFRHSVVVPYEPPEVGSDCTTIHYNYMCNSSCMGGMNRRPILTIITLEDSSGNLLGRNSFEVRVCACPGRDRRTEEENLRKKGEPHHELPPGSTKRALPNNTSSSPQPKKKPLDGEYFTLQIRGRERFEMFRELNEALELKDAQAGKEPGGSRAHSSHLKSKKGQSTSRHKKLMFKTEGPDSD
Outline: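 HepG2 cells transiently transfected with cis-regulated multiple reporter transcription units, dosed 24 h. Reporter mRNA measured by RT-PCR, 6-FAM primer extension, HpaI digestion and capillary electrophoresis; bidirectional fit relative to DMSO.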

[13] = BSK_3C_TissueFactor: BioMAP Diversity Plus: 3C Assay for Tissue Factor Biomarker Activity (AID 2282997); details: BioMAP 3C HUVEC, tissue factor biomarker readout; actives raise or lower the signal
Outline: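 Endothelial monolayers (human umbilical vein, primary) are dosed, incubated 24 h, and assayed for Tissue Factor by ELISA; DMSO serves as negative control for bidirectional fitting.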

[14] = BSK_3C_uPAR: BioMAP Diversity Plus: 3C Assay for Urokinase-type plasminogen activator receptor (uPAR) Biomarker Activity (AID 2282998); details: BioMAP 3C HUVEC, uPAR biomarker ELISA; actives raise or lower the signal
Outline: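 In this endothelial cell-based assay, human umbilical vein primary cells were treated with chemicals and harvested at 24 h. uPAR was quantified using ELISA, with gains or losses fitted relative to DMSO controls.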

[15] = BSK_3C_VCAM1: BioMAP Diversity Plus: 3C Assay for Vascular cell adhesion molecule 1 (VCAM1) Biomarker Activity (AID 2282999); details: BioMAP 3C HUVEC, VCAM1 ELISA, cytokine-stimulated; actives raise or lower the signal
Outline: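 Human umbilical vein endothelial cells (3C system), biomarker read by ELISA 24 h after dosing; bidirectional fit against DMSO baseline. Cytotoxicity tracked by SRB total-protein staining in parallel cultures at biomarker time.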

[16] = target: Estrogen-related receptor gamma (Homo sapiens) (UniProt P62508); test: ATG_ERRg_TRANS: Attagene TRANS-FACTORIAL HepG2 Assay for human Estrogen-Related Receptor gamma (ERRg) (AID 2282977; active = hit-call score of the fitted dose curve at least 0.9, where 1 is the maximum;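 also: hits increase reporter signal over DMSO so potencies reflect activators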); details: HepG2 Attagene TRANS reporter, ERRg transactivation
Estrogen-related receptor gamma (Homo sapiens), sequence (P62508 whole entry, looked up, the tested form may be a part): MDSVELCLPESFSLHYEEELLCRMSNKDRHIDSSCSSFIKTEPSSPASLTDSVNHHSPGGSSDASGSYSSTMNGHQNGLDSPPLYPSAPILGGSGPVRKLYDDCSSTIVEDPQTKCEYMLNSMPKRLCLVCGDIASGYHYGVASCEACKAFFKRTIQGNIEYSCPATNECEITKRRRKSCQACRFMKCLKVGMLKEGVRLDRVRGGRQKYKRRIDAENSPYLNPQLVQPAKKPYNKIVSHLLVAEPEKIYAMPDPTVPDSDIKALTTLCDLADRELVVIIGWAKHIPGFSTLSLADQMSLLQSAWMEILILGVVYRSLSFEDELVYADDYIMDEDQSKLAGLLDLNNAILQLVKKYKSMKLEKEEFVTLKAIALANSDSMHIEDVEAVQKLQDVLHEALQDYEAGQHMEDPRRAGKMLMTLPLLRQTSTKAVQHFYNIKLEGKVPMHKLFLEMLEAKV
Outline: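 Transient HepG2 transfectants, 24 h compound exposure, GAL4-UAS reporter mRNA by RT-PCR/6-FAM labelling/capillary electrophoresis; positive direction vs DMSO.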

[17] = target: Oxysterols receptor LXR-alpha (Homo sapiens) (UniProt Q13133); test: ATG_LXRa_TRANS: Attagene TRANS-FACTORIAL HepG2 Assay for human Liver X Receptor alpha (LXRa) (AID 2282980; active = hit-call score of the fitted dose curve at least 0.9, where 1 is the maximum); details: HepG2 Attagene TRANS reporter, LXRa transactivation
Oxysterols receptor LXR-alpha (Homo sapiens), sequence (Q13133 whole entry, looked up, the tested form may be a part): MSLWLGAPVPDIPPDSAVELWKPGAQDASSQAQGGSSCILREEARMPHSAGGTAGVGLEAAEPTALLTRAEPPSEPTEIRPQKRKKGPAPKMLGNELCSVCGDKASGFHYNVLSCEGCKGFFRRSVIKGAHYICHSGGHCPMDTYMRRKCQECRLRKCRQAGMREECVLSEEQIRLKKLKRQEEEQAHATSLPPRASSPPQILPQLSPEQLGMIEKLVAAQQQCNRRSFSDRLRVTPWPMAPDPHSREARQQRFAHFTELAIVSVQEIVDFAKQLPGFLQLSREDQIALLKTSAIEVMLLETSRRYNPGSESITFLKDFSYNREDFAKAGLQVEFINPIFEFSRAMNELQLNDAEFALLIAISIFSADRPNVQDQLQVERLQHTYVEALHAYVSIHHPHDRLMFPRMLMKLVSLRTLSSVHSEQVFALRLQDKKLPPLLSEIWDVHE
Outline: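 In this multiplexed TRANS system, compounds act on HepG2 cells carrying GAL4-UAS reporter units and a receptor-GAL4 fusion for 24 h. Induced reporter RNA is amplified, fluorescently labelled and sized by capillary electrophoresis, with DMSO as baseline.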

[18] = target: Oxysterols receptor LXR-beta (Homo sapiens) (UniProt P55055); test: ATG_LXRb_TRANS: Attagene TRANS-FACTORIAL HepG2 Assay for human Liver X Receptor beta (LXRb) (AID 2282981; active = hit-call score of the fitted dose curve at least 0.9, where 1 is the maximum); details: HepG2 Attagene TRANS GAL4-LXRb reporter, mRNA
Oxysterols receptor LXR-beta (Homo sapiens), sequence (P55055 whole entry, looked up, the tested form may be a part): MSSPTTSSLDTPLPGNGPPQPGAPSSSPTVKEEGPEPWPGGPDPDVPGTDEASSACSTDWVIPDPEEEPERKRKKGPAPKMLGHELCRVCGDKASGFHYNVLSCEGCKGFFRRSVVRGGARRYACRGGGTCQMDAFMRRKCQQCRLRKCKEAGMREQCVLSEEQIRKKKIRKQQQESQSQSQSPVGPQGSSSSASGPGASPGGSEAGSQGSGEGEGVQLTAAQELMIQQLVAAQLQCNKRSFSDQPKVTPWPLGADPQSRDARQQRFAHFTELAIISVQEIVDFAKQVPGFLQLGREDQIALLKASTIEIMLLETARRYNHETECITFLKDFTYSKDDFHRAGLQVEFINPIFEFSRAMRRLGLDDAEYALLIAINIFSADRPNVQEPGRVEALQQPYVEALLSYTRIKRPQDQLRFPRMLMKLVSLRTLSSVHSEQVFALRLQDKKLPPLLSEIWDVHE
Outline: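 Gain-of-signal mRNA reporter endpoint, DMSO as negative control. Transiently transfected HepG2 cells carrying the NR-Gal4 chimera and GAL4-UAS reporter units were treated 24 h; transcripts quantified by RT-PCR and capillary electrophoresis fluorescence.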

[19] = target: Hepatocyte nuclear factor 4-alpha (Homo sapiens) (UniProt P41235); test: ATG_HNF4a_TRANS: Attagene TRANS-FACTORIAL HepG2 Assay for human Hepatocyte Nuclear Factor 4 alpha (HNF4a) (AID 2282982; active = hit-call score of the fitted dose curve at least 0.9, where 1 is the maximum); details: HepG2 HNF4a transactivation reporter, mRNA readout
Hepatocyte nuclear factor 4-alpha (Homo sapiens), sequence (P41235 whole entry, looked up, the tested form may be a part): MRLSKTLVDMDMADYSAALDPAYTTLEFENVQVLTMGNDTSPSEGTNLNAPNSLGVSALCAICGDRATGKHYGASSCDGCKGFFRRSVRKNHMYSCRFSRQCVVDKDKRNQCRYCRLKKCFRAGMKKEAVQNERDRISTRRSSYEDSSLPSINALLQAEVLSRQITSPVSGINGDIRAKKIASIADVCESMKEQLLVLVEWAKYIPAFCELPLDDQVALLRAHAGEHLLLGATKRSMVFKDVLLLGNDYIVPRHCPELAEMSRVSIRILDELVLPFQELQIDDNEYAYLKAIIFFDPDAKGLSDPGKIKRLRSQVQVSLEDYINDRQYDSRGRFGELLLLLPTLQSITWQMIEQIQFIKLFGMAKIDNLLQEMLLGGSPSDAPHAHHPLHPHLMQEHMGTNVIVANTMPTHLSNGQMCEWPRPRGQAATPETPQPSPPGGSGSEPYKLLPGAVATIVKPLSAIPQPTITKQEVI
Outline: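 Gain-of-signal mRNA induction, relative to DMSO vehicle, was read after 24 h compound treatment of HepG2 cells bearing transfected GAL4-UAS reporters. Detection used RT-PCR, 6-FAM primer extension and capillary electrophoresis.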

[20] = ATG_M_06_TRANS: Attagene TRANS-FACTORIAL HepG2 Assay for M06 Transcription Factor (Internal Marker) (AID 2282983; active = hit-call score of the fitted dose curve at least 0.9, where 1 is the maximum); details: HepG2 Attagene TRANS M06 internal marker reporter
Outline: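 Internal-marker background readout from a multiplexed TRANS reporter system in HepG2; 24 h dosing; mRNA induction quantified by RT-PCR plus capillary electrophoresis fluorescence; DMSO as negative control and baseline.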

## c1ccc(-c2ccccc2)cc1
[1]
  outcome: inactive
[2]
  outcome: inactive
[3]
  outcome: inactive
[4]
  outcome: inactive
[5]
  outcome: inactive
[6]
  outcome: inactive
[7]
  outcome: inactive
[8]
  outcome: inactive
[9]
  outcome: inactive
[10]
  outcome: inactive
[11]
  outcome: inactive
[12]
  AC50: 197 µM (active)
[13]
  outcome: inactive
[14]
  outcome: inactive
[15]
  outcome: inactive

## O=C(O)C(F)(F)C(F)(F)C(F)(F)C(F)(F)C(F)(F)C(F)(F)C(F)(F)C(F)(F)C(F)(F)F
[16]
  outcome: inactive
[1]
  outcome: inactive
[17]
  outcome: inactive
[18]
  outcome: inactive
[19]
  outcome: inactive
[20]
  outcome: inactive
[3]
  outcome: inactive
[4]
  AC50: 12.9 µM (active)
  outcome: inactive
[5]
  outcome: inactive
[6]
  outcome: inactive
[7]
  outcome: inactive
[8]
  outcome: inactive
[9]
  outcome: inactive
[10]
  AC50: 59.6 µM (active) and 12.3 µM (active) and 24.7 µM (active)
[11]
  AC50: 45.5 µM (active) and 50 µM (active)
  outcome: inactive
[12]
  AC50: 46.9 µM (active) and 69.4 µM (active)
  outcome: inactive
[13]
  AC50: 51.8 µM (active) and 50.7 µM (active)
  outcome: inactive
[14]
  AC50: 46.2 µM (active) and 51.4 µM (active)
  outcome: inactive
[15]
  AC50: 56.8 µM (active) and 53.1 µM (active)
  outcome: inactive

## CCC(C)c1cc([N+](=O)[O-])cc([N+](=O)[O-])c1O (stereo not drawn)
[16]
  outcome: inactive
[1]
  outcome: inactive
[2]
  outcome: inactive
[17]
  outcome: inactive
[18]
  outcome: inactive
[19]
  outcome: inactive
[20]
  outcome: inactive
[5]
  outcome: inactive
[6]
  outcome: inactive
[7]
  outcome: inactive
[8]
  outcome: inactive
[9]
  outcome: inactive
[10]
  AC50: 14.1 µM (active)
[11]
  AC50: 16.4 µM (active)
[12]
  outcome: inactive
[13]
  outcome: inactive
[14]
  AC50: 9.09 µM (active)
[15]
  AC50: 8.86 µM (active)
